aGal spleen mod: inhibitors or activators of human alpha-galactosidase in spleen homogenate. AID 2107. human spleen homogenate, 4MU-alpha-Gal fluorescence, 40 min. 0.008% of 240,000 active. Potency, µM (highest dose often 80 µM), inactives show top-dose activity change, negative = inhibition, most hits filed as inhibitors;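 also: potency is read from the fitted curve at half-maximal effect; 0% = enzyme with vehicle and -100% = no enzyme basal signal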
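Spleen homogenate 1 ug + cpd (titration) + 4-MU-alpha-D-galactopyranoside 1 mM; 37C 40 min; 50 mM citrate/phosphate pH 5.0, 0.01% Tween-20; stop pH 10; fluorescence 365/440; AC50 via Hill.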
ALOX12 inhib: 12-hLO (ALOX12) enzyme inhibition | Potency, µM (series often up to 57.1 µM), inactives show at the highest dose activity change, negative = inhibition, usual class: inhibitors | purified 12-hLO, xylenol orange hydroperoxide absorbance | 0.12% of 150,000 active | P18054; also: potency is read from the fitted curve at half-maximal effect; nearly all actives have a fitted effect of over 55% in size
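Purified human 12hLO (150 nM final) was preincubated with compounds for 15 min at room temperature in 25 mM Hepes pH 7.0, 0.01% Triton X-100, then reacted with 40 uM arachidonic acid for 30 min. Hydroperoxide was detected with ferrous iron/xylenol orange.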
GLA inh pH 4.5: inhibitors of human alpha-galactosidase A at pH 4.5; AID 1467; purified enzyme, 4-MU-alpha-Gal fluorescence, pH 4.5; 230,000 tested, under 10 active; P06280; activity change, negative = inhibition, % at 105 µM;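 also: 0% = full activity with enzyme and -100% = basal without enzyme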
Target sequence (P06280 whole entry, looked up): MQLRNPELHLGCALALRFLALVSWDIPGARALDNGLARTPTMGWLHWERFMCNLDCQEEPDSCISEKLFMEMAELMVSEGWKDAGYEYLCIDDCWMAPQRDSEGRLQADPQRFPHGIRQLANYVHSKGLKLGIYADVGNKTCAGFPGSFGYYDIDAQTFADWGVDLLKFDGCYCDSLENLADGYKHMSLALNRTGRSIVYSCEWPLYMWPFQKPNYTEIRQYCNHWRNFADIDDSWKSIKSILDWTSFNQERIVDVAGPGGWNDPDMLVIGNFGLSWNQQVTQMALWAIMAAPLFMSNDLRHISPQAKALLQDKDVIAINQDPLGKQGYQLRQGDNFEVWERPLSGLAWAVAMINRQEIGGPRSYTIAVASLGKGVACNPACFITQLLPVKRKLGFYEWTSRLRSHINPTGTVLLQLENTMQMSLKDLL
ALDH1A1 block: inhibitors of human aldehyde dehydrogenase 1A1; P00352; Purified ALDH1A1, NADH fluorescence, propionaldehyde substrate; Potency, µM (series often up to 75.3 µM), for the others: top-dose activity, negative = inhibition, actives largely listed as inhibitors; 7.3% of 220,000 active; AID 1030; active = well fitted inhibition curve with a large enough effect, not every such curve was filed as active; inconclusive = small, poorly fitted or top-dose-only effect, or another doubt; inactive = no such curve, though single readings can be large or run the other way;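 also: potency is read from the fitted curve at half-maximal effect; plate controls were no enzyme wells and a reference inhibitor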
HPGD inh: inhibitors of human 15-hydroxyprostaglandin dehydrogenase (HPGD); P15428; purified HPGD, NADH fluorescence kinetic, PGE2 substrate; Potency, µM, without a hit: top-dose activity change, negative = inhibition, most hits filed as inhibitors; 4.3% of 150,000 active; AID 894; active = well fitted inhibition curve with a large enough effect, not every such curve was filed as active; inconclusive = small, poorly fitted or top-dose-only effect, or another doubt; inactive = no such curve, though single readings can be large or run the other way; also: potency is read from the fitted curve at half-maximal effect
Target sequence (P15428 whole entry, looked up): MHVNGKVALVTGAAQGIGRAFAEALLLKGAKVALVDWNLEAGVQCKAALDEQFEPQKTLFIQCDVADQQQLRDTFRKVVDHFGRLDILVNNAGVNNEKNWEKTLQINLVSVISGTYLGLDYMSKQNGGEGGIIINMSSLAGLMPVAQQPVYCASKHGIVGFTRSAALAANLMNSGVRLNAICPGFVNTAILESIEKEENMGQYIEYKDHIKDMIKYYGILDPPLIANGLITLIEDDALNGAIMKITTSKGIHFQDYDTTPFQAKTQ
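20 nM HPGD preincubated 15 min at room temperature with compound in 50 mM Tris-HCl pH 8, 0.01% Tween 20. Started with 1 mM NAD+ and 30 uM prostaglandin E2; NADH fluorescence (360/450 nm) read 5 times over 30-s intervals, last minus first.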
PNC inhibitor: inhibitors of perinucleolar compartment assembly; PC3M PTB-GFP, PNC prevalence imaging, 16 h; active compounds read low; activity change (PNC), negative = inhibition, % at 10 µM; 3.1% of 140,000 active; AID 2417;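 active = readout at or below -70, meaning at least 70% loss of cells showing the perinucleolar compartment, a nuclear body marking cancer cells; inconclusive = readout between -30 and a set limit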;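 also: plate controls were DMSO wells for no effect and camptothecin positive control wells for full effect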
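Read-out is percentage of cells bearing a perinucleolar compartment, from automated 20x imaging of fixed, Hoechst-stained PC3M PTB-GFP cells. Cells were seeded 4 h, then exposed 16 h to compound (23 nl of library stock) in duplicate plates.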
Active calls of the source: *; ? = inconclusive; · = no result given; [ ] = remark or other dose. Most compounds without a hit are left out; they make up all but 10% or so of the library. Unless noted, calls follow the shape of the dose curve; as a rule, active = well fitted curve in the direction sought with a large enough effect; inconclusive = small, poorly fitted or top-dose-only effect, or another doubt; inactive = no such curve, though single readings can be large; an effect the other way counts as inactive or inconclusive. Unless noted, % is scaled to controls: 0 for no effect and ±100 for the full control effect.

SMILES | aGal spleen mod | ALOX12 inhib | GLA inh pH 4.5 | ALDH1A1 block | HPGD inh | PNC inhibitor
CN(C)S(=O)(=O)c1cccc(-c2cn3cc(Cl)ccc3n2)c1 | 12% | -2% | 2 | ? | ? | -83*
Cc1cc2cc(CNC(=O)NC3CCCCC3)ccc2n1C | 8% | -5% | 2 | -2% | 28µM* | -11
COc1cccc(C(=O)N(Cc2ccco2)Cc2cc3cccc(C)c3[nH]c2=O)c1 | 14% | -10% | -11 | 14µM* | · | ?
O=C(NCc1ccco1)c1ccc(S(=O)(=O)N2CCCc3ccccc32)cc1 | 2% | -19% | -3 | 14µM* | -26% | -20
COC(=O)c1ccc(C(NC(=O)OCc2ccccc2)/C(F)=C/[C@@H](C)C(=O)N(C)Cc2cccnc2)cc1 (some centres not stated) | -1% | -1% | -2 | ? | -11% | ·
Cc1c(Cl)cnc(NC(=O)COC(=O)c2ccc3ncsc3c2)c1Cl | 4% | 2% | -6 | -10% | -8% | -15
CCN(CC)CCNC(=O)c1ccc(Cc2nc3ccccc3[nH]2)cc1 | · | 3% | · | 11% | 0% | ·
Nc1cc(N)nc(SCC(=O)N2CCCCC2)n1 | -1% | 4% | -2 | -4% | 28µM* | 35
CCOc1ccc(C(c2c(NC(=O)c3ccccc3)sc(C)c2C)N2CCN(C)CC2)cc1 (configuration not stated) | 2% | -11% | -3 | ? | ? | -81*
O=C(Nc1nccs1)c1ccc(COc2ccc(Cl)cc2)o1 | 1% | -12% | 6 | -6% | -29% | -2
NS(=O)(=O)c1ccc(NC(=S)NCc2cccs2)cc1 | -17% | · | 8 | ? | · | ·
O=C(Nc1ncnc2c1ncn2[C@@H]1O[C@@H]2COP(=O)(O)O[C@H]2[C@H]1O)c1ccccc1 | -4% | · | · | · | · | ·
Cn1cccc1/C=C1\SC(=S)N(NC(=O)c2cccc(Cl)c2)C1=O | -4% | -25% | -6 | 2µM* | -17% | -23
Nc1ncnc2c1ncn2[C@H]1O[C@@H](C(=O)O)[C@@H](O)[C@H]1O | · | -2%[11.4 µM] | · | 7%[13.5 µM] | 0% | ·
O=C(Nc1cccnc1)c1ccc(Oc2ccccc2)cc1 | 2% | 1% | -5 | 4% | -2% | ?
Cc1cccc(-n2nnnc2SC(C)C(=O)NCCC2=CCCCC2)c1 (configuration not stated) | -3% | -7% | -15 | 5µM* | -24% | -3
COc1cccc([C@H](O)Cn2cc(-c3cccc(CON=C(C)C)c3)nn2)c1 | 8%[17.5 µM] | · | · | -4%[13.5 µM] | · | ·
COc1ccccc1CNc1ncnc2ccc(-c3cccnc3)cc12 | 0% | 3% | 0 | -6% | ? | ·
COc1ccc(-n2c(SCc3ccccn3)nc3c(c2=O)SCC3)cc1OC | -2% | · | 2 | 3% | · | ·
COc1ccc(NN=Nc2nc3c([nH]2)c(=O)n(C)c(=O)n3C)cc1 | 6% | · | 3 | 8.9µM* | · | ·
CN(C)S(=O)(=O)c1ccc(NC(=S)NC(=O)c2ccc(Br)o2)cc1 | 29% | · | 2 | 13µM* | · | ·
CN(C)c1ncnc2ccc(-c3cccnc3)cc12 | 8% | · | · | -3% | · | ·
Cc1ccc(NS(=O)(=O)c2ccc(CCC(=O)N3CCCC3)cc2)cc1 | -4% | · | 1 | ? | · | ·
COc1ccc(C2C=C3CNS(=O)(=O)C3CC2OC(=O)c2cccc(C)c2)cc1 (configuration not stated) | 7% | · | · | · | · | ·
C/C(N)=C(/C#N)C(=O)CSc1nc2scc(-c3ccccc3)c2c(=O)n1C | -5% | · | -7 | 5.6µM* | · | ·
SMILES | aGal spleen mod | ALOX12 inhib | GLA inh pH 4.5 | ALDH1A1 block | HPGD inh | PNC inhibitor
Cc1ccc(N=N/C(=C\O)C(=O)c2ccncc2)cc1 | -4% | -19% | -9 | 4µM* | -21% | 62
CC(C)c1ccc(O)c(N)c1 | 4% | ? | -15 | 28µM* | -21% | 17
CC1CCCC(C)N1C(=O)CSc1nnc(-c2cccs2)o1 (configuration not stated) | ? | -2% | -10 | ? | ? | -9
COc1ccc(C(=O)NNc2ccccc2)cc1OC | 2% | ? | -3 | 22µM* | ? | -3
O=C(CSc1nnc(-c2ccccc2Br)o1)N1CCN(C(=O)c2ccco2)CC1 | -1% | 3% | 2 | 8.9µM* | 28µM* | -1
Cc1ccccc1OCC(=O)OCC(=O)NCC1CCCO1 (configuration not stated) | 3% | · | 6 | 4% | · | ·
CCCn1c(N2CCN(C(=O)Nc3ccccc3)CC2)nc2ccccc21 | -5% | · | -1 | -14% | · | ·
O=C(ON=C1CCN(S(=O)(=O)c2ccccc2)CC1)c1cccc(Cl)c1 | -1% | 1% | -4 | -2% | -11% | -100*
Clc1ccc(CSc2ccc(-c3ccco3)nn2)cc1 | 8% | · | -3 | -5% | · | ·
Cc1cccc(CCNC(=O)C2CCC(CNS(=O)(=O)c3cccs3)CC2)c1 (configuration not stated) | 2% | · | 2 | 1.8µM* | · | ·
O=C1/C(=C/c2ccc(N3CCCC3)cc2)NC(=S)N1C1CC1 | -4% | -29% | -7 | 16µM* | -7% | 45
CCNc1c(C(=O)O)ccc2c1C(=O)c1ccccc1C2=O | -3% | 1% | 0 | 1% | -12% | -85*
c1ccc(CSc2ccc(-c3ccco3)nn2)cc1 | -8% | -1% | 1 | 40µM* | -18% | -2
O=C(N/N=C1\CC2CC=CC12)c1ccccc1Cl (configuration not stated) | -1% | · | 0 | -6% | · | ·
O=C(CCn1cccc1)NCc1ccc2c(c1)OCO2 | 0% | -4% | 5 | -2% | 20µM* | 5
C#C[C@]1(O)CC[C@@H]2[C@H]3CCc4cc(OC)ccc4[C@@H]3CC[C@@]21C | 7%[29.1 µM] | -1%[25.6 µM] | 4 | -2%[20.9 µM] | -2% | ·
C=CCn1cc(C(=O)N2CCN(C)CC2)c(=O)c2cc(S(=O)(=O)N3CCCC3)ccc21 | 3% | 1% | 6 | ? | -10% | 21
O=C(COC(=O)c1cccc(S(=O)(=O)N2CCOCC2)c1)Nc1nc(-c2ccccc2Cl)cs1 | -3% | 0% | 6 | 1% | -19% | 6
COc1cc(C(=O)NCc2ccncc2)cc(OC)c1OC | 3% | · | 0 | 3% | · | ·
CC(C)OC(=O)c1c(NC(=O)Cn2cnc([N+](=O)[O-])n2)sc2c1CCCC2 | -2% | 0% | 6 | 13µM* | -27% | ?
COc1ccc(C(=O)CSC#N)cc1OC | 7% | · | -20 | 1.3µM* | · | ·

High-throughput results from PubChem BioAssay.
